# Results: PubChem BioAssay (Tox21)
# Where “and” joins values, the source holds several entries; their conditions need not be identical. Identical values can stand only once. Inconclusive results are not listed. Entries that show only a call come without a potency. More than one record can exist for a structure, and the calls need not agree. Calls of active or inactive are those of the source. The call rests on the fitted dose curve; in most records, active means well fitted inhibition curve with a large enough effect in the repeat runs; inconclusive means weak or mixed curves; inactive means flat fitted curve, though single readings scatter.
# Target: Voltage-gated inwardly rectifying potassium channel KCNH2 (Homo sapiens) (UniProt Q12809)
# Experiment: Human Ether-a-go-go-Related Gene (hERG) channel small molecule antagonists: fluorescence cell-based qHTS assay (AID 1671200); further: nearly all actives have a fitted effect of over 50% in size
# Conditions: hERG-U2OS cells, FluxOR thallium flux fluorescence; series mostly up to 76.8 µM; activity change, negative = inhibition: at the top concentration
# Description: National Center for Advancing Translational Sciences [NCATS]
# U.S. Environmental Protection Agency [EPA]
# National Institutes of Environmental Health Sciences [NIEHS]
# National Toxicology Program [NTP]
# U.S. Food and Drug Administration [FDA]
# Mutations in the hERG channel cause Long QT (LQT) syndrome. LQT syndrome is a cardiac disorder which can cause ventricle arrhythmia and sudden death. Additionally, compounds which block the hERG channel can cause acquired LQT syndrome. Several FDA approved drugs have been removed from the market due to their hERG blocking activity. A cell-based hERG channel inhibition assay can be used to screen chemical compounds that inhibit hERG channel. This assay measures hERG channel activity using thallium ions as surrogate ions to measure potassium into the cells.
# Tox21 Assay Protocol Summary:
# hERG-U2OS cells were resuspended in culture medium and dispensed into 1536-well, black wall/clear-bottom plates at 1000cells/well/3uL using a Multidrop Combi dispenser (Thermo Fisher, Waltham, MA). After plates were incubated at 37 C overnight, 3 uL of Loading Buffer provided by FluxOR II Potassium Ion Channel Assay kit (Thermo, Carlsbad, CA) was added to each well. The assay plates were then incubated at room temperature in the dark for 1h. […] After the assay plates were incubated at room temperature for 10 min, 1 uL of Stimulus Buffer provided by FluxOR II Potassium Ion Channel Assay kit was added into each well and fluorescence intensity (480nm excitation/540nm emission) was continuously measured for 2 min at 1 second intervals using a Functional Drug Screening System (FDSS) 7000EX kinetic plate reader (Hamamatsu, Japan).
# Potency means the concentration at half of the fitted maximal effect.
# Sequence of Voltage-gated inwardly rectifying potassium channel KCNH2 (Homo sapiens) (Q12809 whole entry, looked up): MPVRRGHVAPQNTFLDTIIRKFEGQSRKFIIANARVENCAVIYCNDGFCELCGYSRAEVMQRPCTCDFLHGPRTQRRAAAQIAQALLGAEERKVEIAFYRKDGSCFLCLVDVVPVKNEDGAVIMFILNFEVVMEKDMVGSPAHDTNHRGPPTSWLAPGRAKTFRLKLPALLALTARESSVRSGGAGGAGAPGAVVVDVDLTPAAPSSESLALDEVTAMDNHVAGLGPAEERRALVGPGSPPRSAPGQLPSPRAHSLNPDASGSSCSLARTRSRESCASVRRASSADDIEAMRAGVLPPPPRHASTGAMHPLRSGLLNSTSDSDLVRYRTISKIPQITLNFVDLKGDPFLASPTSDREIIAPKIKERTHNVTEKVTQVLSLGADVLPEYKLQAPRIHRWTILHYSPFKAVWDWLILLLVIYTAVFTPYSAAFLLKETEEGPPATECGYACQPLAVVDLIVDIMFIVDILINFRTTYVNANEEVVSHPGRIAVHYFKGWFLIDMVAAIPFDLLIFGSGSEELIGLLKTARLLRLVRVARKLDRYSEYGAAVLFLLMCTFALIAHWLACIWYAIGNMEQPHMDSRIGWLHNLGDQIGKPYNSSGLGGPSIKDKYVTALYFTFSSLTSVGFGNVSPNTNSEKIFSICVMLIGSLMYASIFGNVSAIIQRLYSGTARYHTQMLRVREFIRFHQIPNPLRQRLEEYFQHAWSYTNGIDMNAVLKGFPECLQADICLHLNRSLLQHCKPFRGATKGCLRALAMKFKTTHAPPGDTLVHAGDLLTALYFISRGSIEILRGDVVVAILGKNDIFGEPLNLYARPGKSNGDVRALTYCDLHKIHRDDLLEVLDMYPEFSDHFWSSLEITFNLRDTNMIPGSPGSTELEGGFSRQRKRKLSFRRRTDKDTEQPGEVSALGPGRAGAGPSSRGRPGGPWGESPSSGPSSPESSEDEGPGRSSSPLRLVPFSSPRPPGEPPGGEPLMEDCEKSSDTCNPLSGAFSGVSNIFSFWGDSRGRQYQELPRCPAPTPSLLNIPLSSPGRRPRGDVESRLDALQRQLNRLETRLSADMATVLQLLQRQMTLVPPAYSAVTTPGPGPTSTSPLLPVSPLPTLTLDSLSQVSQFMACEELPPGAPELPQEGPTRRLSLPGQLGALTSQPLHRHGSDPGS
SMILES,Potency,"activity change, negative = inhibition"
O=S(=O)(Oc1ccc(Cl)cc1)c1ccc(Cl)cc1,24.5 µM (active),
Nn1cnnc1,inactive,
NC(=S)Nc1ccccc1,,1.46% (inactive)
C1=Cc2cccc3cccc1c23,inactive,
C=CCc1ccc2c(c1)OCO2,inactive,
O=Cc1ccco1,inactive,
Oc1c(Cl)c(Cl)c(Cl)c(Cl)c1Cl,inactive,
CC(C)N(C(=O)SCC(Cl)=C(Cl)Cl)C(C)C,27.5 µM (active),
CC(C)C(=O)OCC(C)(C)C(OC(=O)C(C)C)C(C)C (stereo not given),inactive,
CC(C)(OOC(C)(C)c1ccccc1)c1ccccc1,,-17.2% (inactive)
OCC(O)CO,inactive,
O=[N+]([O-])c1cccc2ccccc12,inactive,
Cc1c(COC(=O)[C@@H]2[C@H](/C=C(\Cl)C(F)(F)F)C2(C)C)cccc1-c1ccccc1,inactive,
CCCCCCCCC(=O)NCc1ccc(O)c(OC)c1,inactive,
Brc1ccc(Oc2cc(Br)c(Br)cc2Br)c(Br)c1,,-26.9% (inactive)
Nc1ccc(Cl)c(Cl)c1,inactive,
C=C(C)[C@H]1Cc2c(ccc3c2O[C@@H]2COc4cc(OC)c(OC)cc4[C@@H]2C3=O)O1,inactive,
Cc1ccccc1[N+](=O)[O-],inactive,
CCCCCc1cc(O)cc(O)c1,inactive,
Oc1cc(Cl)c(Cl)cc1Cl,inactive,

SMILES,Potency,"activity change, negative = inhibition"
ClC1C(Cl)C(Cl)C(Cl)C(Cl)C1Cl (stereo not given),39.7 µM (active) and inactive and 43.6 µM (active),
Cc1cc(C)cc(C)c1,inactive,
O=C1C=CC(=O)C=C1,inactive,
C=CCN(CC=C)C(=O)C(Cl)Cl,,7.38% (inactive)
Cc1ccc2c(c1N)C(=O)c1ccccc1C2=O,inactive,
COc1ccc(C=O)cc1,inactive,
O=C(NC(=O)c1c(F)cccc1F)Nc1ccc(Cl)cc1,inactive,
NCc1cccnc1,inactive,
Nc1cccnc1,inactive,
CCCCC(CC)COC(=O)c1ccc(C(=O)OCC(CC)CCCC)c(C(=O)OCC(CC)CCCC)c1 (stereo not given),inactive,
CCC(C)(C)c1ccc(O)cc1,inactive,
C[C@]12CCC(=O)C[C@@H]1CC[C@@H]1[C@@H]2CC[C@]2(C)[C@@H](O)CC[C@@H]12,21.6 µM (active),
c1ccc(-c2cccc(-c3ccccc3)c2)cc1,inactive,
CNC(=O)N(C)c1nnc(C(C)(C)C)s1,inactive,
CN(C)C(=O)Nc1ccc(Cl)cc1,inactive,
O=[N+]([O-])c1c(Cl)c(Cl)c(Cl)c(Cl)c1Cl,inactive,
O=C(CCl)c1ccccc1,inactive,
CCN(CC)N=O,inactive,
COP(=O)(OC)OC,inactive,
C=C(C)C(=O)OCC1CO1 (stereo not given),inactive,
